The list is not random: actives were taken first. Their share in the collection is about 2.5%.
DYRK1A inh: Dyrk1A (rat) kinase inhibition. Q63470. ADP-Glo luminescence, NFATc1 peptide. inhibition, % at 12.5 µM. actives 0.43% (n = 310,000); in the data active means inhibition above about 50%;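 further: plate controls were vehicle with enzyme for no effect and no enzyme for full effect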
HSF1 activator: increases HSF-1 driven luciferase reporter signal. AID 504408. NIH3T3-HGL HSF-1 luciferase reporter, MG132, 8 h; 100% = twice DMSO control signal. actives 1.7% (n = 300,000). activation, % at 9 µM;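 active means mean replicate activation of at least 50% with a set share of replicates each reaching 50%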;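 further: 0% = median of the neutral control wells and 100% = twice that signal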
HSF1 inh: HSF1 inhibition; NIH3T3-HGL HSE-luciferase, MG132-induced, luminescence 8 h; active compounds read low; activity change, negative = inhibition, % at 7.5 µM (by protocol); actives 0.77% (n = 300,000); AID 2098;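 active means more than half of replicate wells show activity change below -50%, luminescence cut by over half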;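 further: luciferase reports HSF-1 transcriptional activity via heat shock element; 0% = median of DMSO wells and -100% = zero luminescence signal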
aDG glyco act: increases alpha dystroglycan glycosylation | Pro5-aDG cells, alpha-DG glycosylation AlphaScreen (IIH6); 0% Pro5, 100% B10-LARGE cell signal | activation, % at 10 µM | actives 0.22% (n = 360,000) | AID 624168;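 active means activation of at least 8% versus controls, or a plate z-score of at least 8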;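 further: Pro5 are CHO cells carrying HIG-tagged alpha-DG that lacks glycosylation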
GC-A act: GC-A (human) enzyme activation. actives 0.14% (n = 370,000). HEK293 GC-A cells, cGMP TR-FRET, EC30 ANP; 0% at EC30 ANP, 100% saturating ANP. activation, % at 10 µM. P16066; in the data active means activation above about 40%
NPR2 activator: GC-B (human) receptor activation. P20594. actives 0.11% (n = 370,000). HEK293-GC-B cells, CNP EC30, cGMP TR-FRET; 0% at EC30 CNP, 100% saturating CNP. activation, % at 10 µM;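 active means activation at 10 µM reaching about 35% in either raw or pattern-adjusted values, limit read from the data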
Active calls of the source: *.

For COc1cccc2c1C(=O)c1c(O)c3c(c(O)c1C2=O)C[C@](O)(C(C)=O)C[C@H]3O[C@@H]1C[C@@H](N)[C@@H](O)[C@@H](C)O1 the results were DYRK1A inh 7, HSF1 activator -63, HSF1 inh -67*, aDG glyco act 0, GC-A act 12 and NPR2 activator -4.
`COCCN(C(=O)CSc1nc2ccc(OC)cc2[nH]1)c1c(N)n(Cc2ccccc2)c(=O)[nH]c1=O` gave DYRK1A inh 4, HSF1 activator 16, HSF1 inh 13, aDG glyco act 0, GC-A act 0 and NPR2 activator 0.
Screening Cc1cccc(NC(=O)c2ccc(COc3ccccc3)o2)n1 returned DYRK1A inh 1, HSF1 activator 20, HSF1 inh 8, aDG glyco act 0, GC-A act 1 and NPR2 activator 8.
`CCCCCC1C/C(=N\O)C=C(C)C1C(=O)OC` (stereo unspecified) gave DYRK1A inh 9, HSF1 activator 11, HSF1 inh 7, aDG glyco act 0, GC-A act -1 and NPR2 activator -13.
Screening Cc1ccc(S(=O)(=O)N(C)c2ccc(C(=O)NCc3ccccn3)cc2)cc1 returned DYRK1A inh -5, HSF1 activator 14, HSF1 inh 5, aDG glyco act -1, GC-A act 4 and NPR2 activator -4.
For COc1cc(-c2nc(C(=O)NCC3CCCO3)cc3c2[nH]c2ccccc23)cc(OC)c1OC (stereo unspecified) the results were DYRK1A inh 2, HSF1 activator 5, HSF1 inh 3, aDG glyco act -1, GC-A act 53* and NPR2 activator 59*.
`Cc1cccc2sc(NC(=O)C3CCCO3)nc12` (stereo unspecified) gave DYRK1A inh 9, HSF1 activator 63*, HSF1 inh 30, aDG glyco act 0, GC-A act 4 and NPR2 activator 2.
For O=C1C=C(c2ccccc2)CC(c2ccc(F)cc2)C1 (stereo unspecified) the results were DYRK1A inh 3, HSF1 activator 26, HSF1 inh 13, aDG glyco act 0, GC-A act 6 and NPR2 activator -7.
For Cc1cc(Cl)cc(Br)c1OCCCN1C(=O)NC(C)(C)C1=O the results were DYRK1A inh 4, HSF1 activator 75*, HSF1 inh 32, aDG glyco act 0, GC-A act -7 and NPR2 activator -2.
Screening O=C(O)CSc1c2c(nc3cc(C(=O)Nc4ccc(F)c(Cl)c4)ccc13)CCCC2 returned DYRK1A inh -9, HSF1 activator -26, HSF1 inh -7, aDG glyco act 0, GC-A act 1 and NPR2 activator -1.
For O=C(Nc1ccc(Cl)cc1)c1csc(COCCO)n1 the results were aDG glyco act 0, GC-A act 25 and NPR2 activator 4.
Screening Cc1nc2c(-c3ccc(F)cc3)cnn2c(N)c1-c1ccc(F)cc1 returned DYRK1A inh 1, HSF1 activator -62, HSF1 inh -56*, aDG glyco act 1, GC-A act -32 and NPR2 activator -8.
`Cc1ccccc1OCCC(=O)OCC(=O)NCCNC(=O)COC(=O)CCOc1ccccc1C` gave DYRK1A inh 8, HSF1 activator 14, HSF1 inh 2, aDG glyco act 0, GC-A act 0 and NPR2 activator -2.
For O=C(Nc1ccc(Cl)cc1)N1CCC(c2ccccc2)C1 (stereo unspecified) the results were DYRK1A inh -1, HSF1 activator 76*, HSF1 inh 58, aDG glyco act 0, GC-A act -5 and NPR2 activator 4.
COC(=O)C1=CN(Cc2ccc(OC)c(OC)c2)C=C(C(=O)OC)C1c1cccc(OC)c1OC was read as DYRK1A inh -1, HSF1 activator 6, HSF1 inh 9, aDG glyco act 0, GC-A act -2 and NPR2 activator -1.
Screening Cc1ccc(OC(=O)c2ccc3nc(C)sc3c2)cc1 returned HSF1 activator -67, HSF1 inh -62*, GC-A act 6 and NPR2 activator 5.
`Fc1c(F)c(F)c(/C=N/NC(=S)Nc2cccnc2)c(F)c1F` gave DYRK1A inh 0, HSF1 activator -1, HSF1 inh 0, aDG glyco act 1, GC-A act 58* and NPR2 activator 1.
Screening COC(=O)C1=C(C)NC(C)=C(C(=O)OCC2CCCO2)C1c1cccc(Cl)c1 (stereo unspecified) returned DYRK1A inh 3, HSF1 activator -5, HSF1 inh 11, aDG glyco act 0, GC-A act -20 and NPR2 activator -15.
`C/C(CCc1oc2c(Br)cc(Br)cc2c1-c1ccc(C)o1)=N\O` gave HSF1 activator 80*, HSF1 inh 40, aDG glyco act 0, GC-A act -2 and NPR2 activator 5.
For COc1ccc(N2CCN(C(=O)COC(=O)c3c(-c4ccccc4)noc3C)CC2)cc1 the results were DYRK1A inh 3, aDG glyco act 0, GC-A act -2 and NPR2 activator 5.
Screening Cc1cc(-c2nnc(CCC(=O)NCc3cc(F)cc(C(F)(F)F)c3)o2)no1 returned DYRK1A inh 11, HSF1 activator -10, HSF1 inh 7, aDG glyco act 1, GC-A act -2 and NPR2 activator -4.
O=C(Nc1ccn(CCCN2CCN(c3ncccn3)CC2)c(=O)n1)OCc1ccccc1 was read as aDG glyco act 0, GC-A act 3 and NPR2 activator -1.
For O=C(COc1ccccc1Cl)N1CCc2ccccc21 the results were DYRK1A inh 2, HSF1 activator 74*, HSF1 inh 57, aDG glyco act 0, GC-A act 5 and NPR2 activator -3.
For Oc1[nH]c(N=C2N=c3ccccc3=N2)c2ccccc12 the results were DYRK1A inh -4, HSF1 activator 288*, HSF1 inh 196, aDG glyco act 0, GC-A act -8 and NPR2 activator -10.
`[O-][n+]1ccccc1SC/C=C/c1ccccc1` gave DYRK1A inh 2, HSF1 activator 53*, HSF1 inh 22, aDG glyco act 0, GC-A act -1 and NPR2 activator -6.
For C[C@H](CO)N1C[C@H](C)[C@@H](CN(C)C(=O)Nc2ccccc2)Oc2ccc(NS(=O)(=O)c3cn(C)cn3)cc2C1=O the results were DYRK1A inh 5, aDG glyco act 0, GC-A act 3 and NPR2 activator 2.
Screening O=C(OCC(=O)N1CCc2ccccc2C1)c1cccs1 returned DYRK1A inh 3, HSF1 activator 80*, HSF1 inh 55, aDG glyco act 0, GC-A act 4 and NPR2 activator -4.
